Assay outcomes from PubChem.
VP16 counter = VP16 counterscreen qHTS for inhibitors of ROR gamma transcriptional activity; Drosophila S2 Gal4-VP16 UAS-luciferase, luminescence, 20 h; Potency, µM (series often up to 53.6 µM), most hits filed as inhibitors; 310,000 tested, 3.5% active; AID 2546, 2010;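 also: Gal4-VP16 expression switched on by copper sulfate through the metallothionein promoter; nearly all actives have a fitted effect of over 50% in size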
SW480 rerep = A quantitative high throughput screen for small molecules that induce DNA re-replication in SW480 colon adenocarcinoma cells; 340,000 tested, 1.8% active; Potency, µM (top dose mostly 46.1 µM), actives largely listed as activators; AID 624297, 2012; SW480 DNA re-replication, Hoechst DNA content imaging, 48 h; also: nearly all actives have a fitted effect of over 55% in size
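Hoechst fluorescence of nuclei (405 nm excitation, 500-530 nm emission) measured by plate-scanning imager after 48 hr compound exposure at 37 C; re-replication scored as increased number of nuclei with elevated intensity.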
Chronic BCR inh = qHTS Assay to Find Inhibitors of Chronic Active B-Cell Receptor Signaling; ABC-DLBCL IkBa-CBG/CBR reporter, luminescence ratio, 4 h; Potency, µM (series often up to 46.1 µM), actives largely listed as inhibitors; 340,000 tested, 0.05% active; active = well fitted inhibition curve with a large enough effect in the signal ratio, with a control signal flat, not every such curve was filed as active; inconclusive = small, poorly fitted or top-dose-only effect, or effect the other way, or a change in a side signal; the % refers to the signal ratio
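Concentration-response series (up to 46 uM) were applied to TMD8 dual-reporter cells for 4 h at 37C with doxycycline. Green/red ratio, after filter-overlap correction, defined %Activity; red signal alone was normalised to basal cells and zero luminescence.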
MCF10A rerep = A quantitative high throughput screen for small molecules that induce DNA re-replication in MCF 10a normal breast cells; MCF 10A DNA re-replication, Hoechst nuclear intensity, 48 h; Potency, µM (highest dose often 46.1 µM), usual class: activators; 350,000 tested, 2.9% active; AID 624296, 2012; also: nearly all actives have a fitted effect of over 50% in size
RORg inh = qHTS for inhibitors of ROR gamma transcriptional activity. Potency, µM (doses to about 53.6 µM), most hits filed as inhibitors. AID 2551, 2010. Drosophila S2 Gal4-RORgamma UAS-luciferase reporter, 20 h. Nuclear receptor ROR-gamma (Mus musculus), P51450. 310,000 tested, 5.4% active; also: nearly all actives have a fitted effect of over 60% in size
Target sequence (P51450 whole entry, looked up, the tested form may be a part): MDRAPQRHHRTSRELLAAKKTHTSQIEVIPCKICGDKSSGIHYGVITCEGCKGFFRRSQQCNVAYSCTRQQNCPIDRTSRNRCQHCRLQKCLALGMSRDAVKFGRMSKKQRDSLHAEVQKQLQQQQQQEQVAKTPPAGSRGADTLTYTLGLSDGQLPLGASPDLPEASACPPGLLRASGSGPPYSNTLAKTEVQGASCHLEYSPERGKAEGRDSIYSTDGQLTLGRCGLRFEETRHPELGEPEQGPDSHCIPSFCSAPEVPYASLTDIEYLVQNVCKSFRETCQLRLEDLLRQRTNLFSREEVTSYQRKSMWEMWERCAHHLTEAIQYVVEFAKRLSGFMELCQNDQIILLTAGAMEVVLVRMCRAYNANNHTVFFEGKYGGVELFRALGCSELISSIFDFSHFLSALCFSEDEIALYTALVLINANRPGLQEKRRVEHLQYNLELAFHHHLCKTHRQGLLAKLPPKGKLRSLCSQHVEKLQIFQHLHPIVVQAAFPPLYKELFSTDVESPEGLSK
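Using a luciferase readout, inhibitors were identified by reduced reporter activity in Drosophila cells coexpressing a copper-inducible Gal4–ROR gamma fusion and UAS-driven Photinus luciferase, incubated 20 hr after 700 uM copper sulfate.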
Giardia killer = Small Molecules that selectively kill Giardia lamblia: qHTS | Giardia lamblia trophozoite viability | activity change, % at 7.66 µM, hits read low | 340,000 tested, 0.15% active | AID 540267, 2011; in the data active = activity change below about -80%; inconclusive = between about -30% and that limit;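 also: parasites exposed to compound for two days anaerobically before the ATP read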
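Each well holds 100 Giardia trophozoites and compound. After two days (48 hrs) at 37 deg C in anaerobic conditions, ATP is quantified by luminescence.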
Hits are given with their value; – = inactive; ? = inconclusive; · = no result given; ! = repeats disagree; [ ] = another dose, or the depositor's remark. Only some compounds are listed: those with a hit (about 8.3% of all), similar ones and a draw of the others. Unless noted, calls follow the shape of the dose curve; as a rule, active = well fitted curve in the direction sought with a large enough effect; inconclusive = small, poorly fitted or top-dose-only effect, or another doubt; inactive = no such curve, though single readings can be large; an effect the other way counts as inactive or inconclusive.

SMILES	VP16 counter	SW480 rerep	Chronic BCR inh	MCF10A rerep	RORg inh	Giardia killer
Cc1ccc(-n2c(C)cc(C(=O)COc3cccnc3[N+](=O)[O-])c2C)cc1	?	?	–	20.6µM	?	?
CCCCn1c(N)c(N(CCC(C)C)C(=O)c2cccc(-n3cnnn3)c2)c(=O)[nH]c1=O	·	?	–	–	·	–
O=C(COc1ccc(Cl)cc1)NNC(=S)NCc1ccccc1	5.6µM	–	–	–	1.1µM	–
O=C(C1CCCN(S(=O)(=O)c2ccccc2)C1)N1CCCCCC1 (configuration not stated)	–	0.517µM!	–	–	–	–
CC1c2cc3c(cc2CCN1C(=O)c1cccc(Cl)c1)OCCCO3 (configuration not stated)	–	–	–	?	–	–
COc1ccc(C(C)NC(=S)NCc2ccc(F)cc2)cc1OC (configuration not stated)	?	?	–	–	13µM	–
CNC(CC(=O)c1ccc([N+](=O)[O-])cc1)C(Cl)(Cl)Cl (configuration not stated)	12.6µM	·	–	?	?	–
CCC1Oc2ccc(C)cc2N(Cc2cccc(C)c2)C1=O (configuration not stated)	–	–	–	12µM	–	–
O=C(/C(N=Nc1cccc(C(F)(F)F)c1)=C(/O)c1cccs1)C(F)(F)F	?	–	?	21µM	?	–
CCN(CC)c1nc(N)c2c(N)nc3c(c2c1C#N)CC(c1ccccc1)O3 (configuration not stated)	–	?	?	21µM	–	–
COc1nc(C)ccc1-c1noc(-c2cccs2)n1	?	–	?	–	1.8µM	–
O=C(Nc1ccc(F)cc1F)c1csc(-c2ccccc2)n1	–	?	–	?	–	–
Cc1[nH]n(-c2ccccc2)c(=O)c1N=Nc1ccccc1C(=O)O	–	–	?	–	–	?
CCOc1cc(/C=C\[N+](=O)[O-])ccc1OCC(=O)N1CCOCC1	5.62µM	–	–	6.51µM	4.47µM	–
Cc1ccc2nc(-c3ccc(C)o3)c(NC3CCCC3)n2c1	·	·	·	·	·	–
CCOc1ccc(S(=O)(=O)NC(C)(C)C)cc1-c1nc2c(C(C)(C)C)nn(C)c2c(=O)[nH]1	–	–	?	–	–[10 µM]	–
COc1ccc(NC(=O)C(C)N2c3cccc4cccc(c34)S2(=O)=O)cc1 (configuration not stated)	–	–	?	–	–	–
O=C(NC1CCCCC1)c1cc2ccccc2cc1O	–	18µM	–	–	–	–
COCCCN(C(=O)CSCC(=O)Nc1cccc(C)c1)c1c(N)n(Cc2ccccc2)c(=O)[nH]c1=O	·	–	?	–	·	–
C=CCNCc1cc(=O)n2c(-c3ccccc3)csc2n1	–	–	–	–	–	–
CCOC(=O)N1CCN(C(=O)c2cc(-c3ccc(OCC)cc3)nc3ccccc23)CC1	?	4.6µM	–	3.7µM	–	?
Cc1ccccc1NC(=S)NC(=O)CCc1ccccc1	–	–	–	–	–	–
CCc1ccc2ncc(S(=O)(=O)c3ccc(C)c(C)c3)c(N3CCCC3)c2c1	?	–	–	23µM	?	–
Cc1ccccc1Nc1c(-c2ccccn2)nc2c(C)cccn12	7.9µM	–	–	–	4µM	–
Cc1ccc(OC(=O)c2cc(C)nn2C(C)(C)C)cc1	–	–	–	–	–	–
CCOC(=O)c1cc2c(c(CCO)n1)[C@H](CCO)N(S(=O)C(C)(C)C)C2 (some centres not stated)	·	–	·	–	·	–
CCOC(=O)c1cc(CC)sc1NC(=O)COC(=O)C1CCC1	–	–	–	–	–	–
